# Laboratory results as given in the supplement of paper PMC4962491.
# ± gives the standard deviation of the averaged measurements.
# System: FaDu
# Experiment: mitochondrial oxygen consumption rate normalised to cell number, Z score vs plate DMSO wells; higher = higher oxygen consumption (negative = OCR reduction)
# Settings: treatment time 24 h, assay medium: 5 mM glucose, 5 mM pyruvate, 4 mM glutamine
# Method: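 Secondary screen: FaDu cells were incubated 24 h with the top 130 primary hits at 0.08, 0.4, 2 or 10 uM. Mitochondrial-specific OCR (basal minus antimycin A) was measured on a Seahorse XF96 in medium with 5 mM glucose, 5 mM pyruvate and 4 mM glutamine and normalised to Hoechst cell number. OCR score = (OCR - mean of plate DMSO wells) / SD of plate DMSO wells. Three repeats.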
# 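Further: compound exposure in DMEM (4 mM L-glutamine, 5 mM glucose), antimycin A injected at 2 µM after the basal reading and its residual OCR subtracted from basal.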
Compound,mitochondrial oxygen consumption rate normalised (0.08 µM),mitochondrial oxygen consumption rate normalised (0.4 µM),mitochondrial oxygen consumption rate normalised (2 µM),mitochondrial oxygen consumption rate normalised (10 µM)
CN(C)c1ccc2nc3ccc(=[N+](C)C)cc-3sc2c1,0.933 ± 1.1,1.47 ± 0.68,-2.4 ± 1.5,-2.94 ± 3.9
CN(C)C(=O)C(CCN1CCC(O)(c2ccc(Cl)cc2)CC1)(c1ccccc1)c1ccccc1,0.831 ± 1.1,0.616 ± 1.4,0.593 ± 1.7,-0.932 ± 1.7
Cc1cc(/C=C/c2ccc3cc(N(C)C)ccc3[n+]2C)c(C)n1-c1ccccc1,-1.73 ± 1,-11.7 ± 0.64,-13.47 ± 0.04,< -13.8
COc1cccc2c1C(=O)c1c(O)c3c(c(O)c1C2=O)C[C@@](O)(C(C)=O)C[C@@H]3O[C@H]1C[C@H](N)[C@H](O)[C@H](C)O1,1.45 ± 1.5,-2.21 ± 0.4,-6.3 ± 0.54,–
Oc1c(Br)cc(Br)c2cccnc12,0.816 ± 1.4,1.29 ± 1,-0.243 ± 2.5,-3.74 ± 2
Oc1c(Cl)cc(Cl)c(Cl)c1Cc1c(O)c(Cl)cc(Cl)c1Cl,-0.831 ± 1.9,1.92 ± 0.93,-2.48 ± 0.61,-13.3 ± 0.45
Clc1ccc(COC(Cn2ccnc2)c2ccc(Cl)cc2Cl)cc1 (stereo not given),0.524 ± 0.89,0.994 ± 1.6,0.111 ± 1.5,-4.62 ± 1.4
COc1cc([C@@H]2c3cc4c(cc3[C@@H](O[C@@H]3O[C@@H]5CO[C@@H](c6cccs6)O[C@H]5[C@H](O)[C@H]3O)[C@H]3COC(=O)[C@H]23)OCO4)cc(OC)c1O [Teniposide],0.487 ± 1.3,0.0174 ± 0.54,–,–
Nc1nc(Cl)nc2c1ncn2[C@H]1C[C@H](O)[C@@H](CO)O1 [Cladribine],0.0971 ± 0.62,1.11 ± 0.78,0.797 ± 2,-0.553 ± 2.5
CCCCCCc1ccc(O)cc1O.Nc1c2ccccc2nc2ccccc12,-0.393 ± 1.3,-0.59 ± 2.2,-2.14 ± 1.1,-6.38 ± 0.68
CC[C@@]1(O)C(=O)OCc2c1cc1n(c2=O)Cc2cc3c(CN(C)C)c(O)ccc3nc2-1 [Topotecan],-0.916 ± 1.4,0.308 ± 0.26,–,0.664 ± 1.4
